Test results as given in PubChem BioAssay (NCATS).
Inconclusive results are not listed. A call without a number means that no potency is given here. The source made the active and inactive calls. The call rests on the fitted dose curve; in most records, active means well fitted cell-killing curve with a large enough effect; inconclusive means small, poorly fitted or top-dose-only effect; inactive means flat fitted curve, though single readings scatter.

test: qHTS of pediatric cancer cell lines to identify multiple opportunities for drug repurposing: Primary screen for Rh18 cells (AID 1347102); details: Rh18 rhabdomyosarcoma viability, CellTiter-Glo luminescence, 48 h; series mostly up to 46 µM; further: nearly all actives have a fitted effect of over 65% in size
Procedure, shortened: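 Viability after 48 h compound treatment at 37C, 500-1,000 cells/well, read as ATP luminescence with CellTiter-Glo. Primary screens used 11-point (MIPE, 0.78 nM-46 µM) or 8-point (NPC, 0.59 nM-46 µM) final concentrations; follow-up screens used 11-point dilutions.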
Potency means the concentration at half of the fitted maximal effect.

Row | SMILES | Potency
1 | COCCCCC(=NOCCN)c1ccc(C(F)(F)F)cc1 | inactive
2 | CN(C)Cc1ccc(-c2nc3cccc4c3n2CCNC4=O)cc1 | inactive
3 | Cc1ccc(Nc2cc(-c3cccc(N4C(=O)c5ccccc5C4=O)c3)ncn2)cc1NS(C)(=O)=O | inactive
4 | CC1(C)O[C@H]2C[C@@H]3[C@H]4CCC5=CC(=O)C=C[C@]5(C)[C@@]4(F)[C@@H](O)C[C@]3(C)[C@]2(C(=O)CO)O1 | inactive
5 | CC(C)[C@H](CO)Nc1nc(Nc2ccc(C(=O)O)c(Cl)c2)c2ncn(C(C)C)c2n1 | inactive
6 | NC(=O)NN=Cc1ccc([N+](=O)[O-])o1 | inactive
7 | Cc1ccc(C(C)(O)c2nc3ccccc3s2)c(C)c1 (stereo not given) | inactive
8 | O=C1NC(=O)C(=Cc2cccc(C(F)(F)F)c2)S1 | inactive
9 | O=C1NC(=O)C(=Cc2ccc3c(c2)OC(F)(F)O3)S1 | inactive
10 | CCOc1ccc(Nc2nc(-c3c(C)nc4ccccn34)cs2)cc1 | inactive
11 | C[C@H](NC(=O)C(=O)Nc1ccccc1C(C)(C)C)C(=O)N[C@@H](CC(=O)O)C(=O)COc1c(F)c(F)cc(F)c1F | inactive
12 | O=C(Nc1ccccc1-c1cn2c(CN3CCNCC3)csc2n1)c1cnc2ccccc2n1 | 8.33 µM (active)
13 | CC1(C)S[C@H]2[C@H](NC(=O)[C@@H](N)c3ccc(O)cc3)C(=O)N2[C@@H]1C(=O)O | 2.96 µM (active)
14 | CC(C)C[C@H](CC(=O)O)C(=O)N[C@@H](Cc1c[nH]c2ccccc12)C(=O)N[C@@H](C)c1ccccc1 | inactive
15 | Cc1[nH]c(C=C2C(=O)Nc3ccc(S(=O)(=O)Cc4c(Cl)cccc4Cl)cc32)c(C)c1C(=O)N1CCC[C@H]1CN1CCCC1 | 14.8 µM (active)
16 | CN(C[C@@H]1COCCO1)S(=O)(=O)Nc1ccc2ccc3ncc(-c4cnn(C)c4)cc3c(=O)c2c1 | 14.8 µM (active)
17 | C=CCc1ccc(O)c(-c2ccc(O)c(CC=C)c2)c1 | inactive
18 | O=C(Nc1cc(Cl)cc2c1[nH]c1cnccc12)c1cccnc1 | inactive
19 | N[C@@]1(C(=O)O)CS(=O)(=O)[C@H]2[C@H](C(=O)O)[C@H]21 | inactive
20 | O=C(NOCC(O)CO)c1cc(Br)c(F)c(F)c1Nc1ccc(I)cc1F (stereo not given) | inactive
21 | CC(C)n1cnc2c(NCCCCCCNC(=O)OC(C)(C)C)nc(NCCO)nc21 | inactive
22 | CCOC(CN1C(=O)[C@](CC(=O)Nc2ccc(C)cc2)(NC(=O)Nc2ccc(C)cc2)c2ccccc21)OCC | inactive
23 | O=C(O)C=Cc1ccc(O)c(O)c1 | inactive
24 | CO[C@H]1C[C@@H]2CC[C@@H](C)[C@@](O)(O2)C(=O)C(=O)N2CCCC[C@@H]2C(=O)O[C@H]([C@H](C)C[C@@H]2CC[C@H](OC(=O)C(C)(CO)CO)[C@H](OC)C2)CC(=O)[C@H](C)C=C(C)[C@@H](O)[C@@H](OC)C(=O)[C@H](C)C[C@H](C)C=CC=CC=C1C | 29.6 µM (active)
25 | CS(=O)(=O)N(Cc1ccco1)CC(O)Cn1c2ccccc2c2ccccc21 (stereo not given) | inactive
26 | O=C(N[C@@H](c1ccccc1)[C@@H]1CCCCN1)c1cccc(C(F)(F)F)c1Cl | inactive
27 | NC(=O)[C@@H](CCC(F)(F)F)N(Cc1ccc(-c2ncon2)cc1F)S(=O)(=O)c1ccc(Cl)cc1 | inactive
28 | Cc1cccc(Nc2nc(-c3ccncc3)cs2)c1 | inactive
29 | O=C1NC(=O)C(=Cc2ccc(-c3ccc(F)cc3)o2)S1 | inactive
30 | O=C(Nc1ccccc1Br)N[C@@H]1CCN(c2ccc(C(F)(F)F)cn2)C1 | inactive
